Shown are actives, neighbours in structure and some others; about 21% of the full set was active somewhere.
SARS PLpro yeast = inhibitors of SARS-CoV papain-like protease in yeast; S. cerevisiae expressing SARS-CoV PLpro, growth rescue; AID 485353; Potency, µM (highest dose often 32.9 µM), without a hit: at the top dose activity, positive = growth rescue, actives largely listed as activators; 0.19% of 330,000 active; calls by dose curve; note: potency is the fitted concentration of half-maximal effect; 0% is about no effect; nearly all actives have a fitted effect of over 55% in size
Shiga inhibitor = inhibitors of Shiga toxin in Vero cells | Vero cells, Shiga toxin protein synthesis inhibition reporter | inhibition, % at 38.7 µM | 9.2% of 290,000 active | AID 2315; in the data active = inhibition mostly above about 28%, no sharp cut-off; inactive = mostly below about 43%; note: 0% is about no effect
Pf growth 48h = P. falciparum growth inhibition at 48 hours (one generation); AID 504832; P. falciparum luciferase growth in erythrocytes, 48 h; 5.9% of 310,000 active; Potency, µM (doses to about 28.7 µM), for the others: at the highest dose activity change, negative = inhibition, most hits filed as inhibitors; note: potency is the fitted concentration of half-maximal effect; % is set by controls: 0 for no effect and ±100 for the full control effect
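Luminescence readout; reporter = integrated firefly luciferase in P. falciparum. RBC culture at 2% hematocrit, 0.1% parasitemia final, 37 C/5% CO2; decreased signal taken as growth inhibition.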
NS1 function inh = influenza NS1 inhibition. Potency, µM (series often up to 46.1 µM), for the others: top-dose activity, positive = more growth. 0.4% of 270,000 active. AID 2326; calls by dose curve; note: potency is the fitted concentration of half-maximal effect; actives are rising curves; nearly all actives have a fitted effect of over 50% in size
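Recovery from NS1-induced slow growth read by OD600 in budding yeast switched to galactose assay medium (pH 6.0, -URA) at 1:100 dilution. Compound 23 nl per well; the matching strain lacking NS1 serves as control.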
CHX counter = counter-screen hit for Shiga toxin inhibitors, cycloheximide | 12% of 300,000 active | cell reporter, cycloheximide protein synthesis inhibition counterscreen | AID 2314 | max response, %; in the data active = max response mostly above about 13%, no sharp cut-off; inactive = mostly below about 14%; note: read at 38.3 µM for the half of the compounds with a filed dose; 0% is about no effect
Pf growth 96h = P. falciparum growth inhibition at 96 hour, primary screen for plastid delayed-death inhibitors; AID 504834; 6.9% of 320,000 active; P. falciparum luciferase reporter growth, 96 h; Potency, µM (highest dose often 28.7 µM), for inactives: top-dose activity change, negative = inhibition, actives largely listed as inhibitors; note: potency is the fitted concentration of half-maximal effect; % is set by controls: 0 for no effect and ±100 for the full control effect
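96 h incubation, 37 C, 5% CO2, of luciferase-reporter P. falciparum-infected RBCs (2% hematocrit, 0.05% parasitemia final) with test compounds; endpoint luminescence.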
Starred values were filed as active, the others as inactive; ? = inconclusive; · = no result shown. Unless noted, calls come from the whole dose curve; as a rule, active = well fitted inhibition curve with a large enough effect; inconclusive = small, poorly fitted or top-dose-only effect, or another doubt; inactive = no such curve, though single readings can be large or run the other way.

SMILES	SARS PLpro yeast	Shiga inhibitor	Pf growth 48h	NS1 function inh	CHX counter	Pf growth 96h
O=C1CC(c2ccco2)CC(O)=C1C=Nc1cc(Cl)ccc1O (stereo not drawn)	-10.0%	24.1	9.28µM*	1.9%	11.3	?
COc1cccc(/C=N/NC(=O)c2[nH]c(C)c(C(=O)N/N=C/c3cccc(OC)c3)c2C)c1	0.3%	72.7*	43.3%	-0.2%	13.6	?
COc1ccc(CC(=S)N2CCOCC2)cc1	3.7%	2.2	-5.0%	-3.1%	-0.4	-17.8%
Cc1nc(C)c(-c2ccn(S(=O)(=O)c3ccc(Cl)cc3)n2)o1	-0.7%	-7.4	?	-4.1%	-1.4	-19.9%
O=C(NCCCN1CCCC1)c1ccc2c(c1)N(Cc1cccc(Cl)c1)C(=O)c1ccccc1S2=O (stereo not drawn)	-9.2%	-21.4	3.29µM*	-0.1%	-5.5	0.0%
O=C(Nc1ccc2c(c1)OCCO2)c1c(F)cccc1F	-12.3%	74.1*	262.9%	0.0%	41.1*	·
Cc1ccccc1OCC(=O)N/N=C/c1cccc(Oc2ccc([N+](=O)[O-])cc2[N+](=O)[O-])c1	-6.5%	-3.1	-22.5%	18.6%	-1.0	1.31µM*
COc1cccc2oc(-c3ccco3)cc(=O)c12	-16.2%	23.7	?	-17.7%	29.6*	-102.7%
CCc1ccccc1NC(=O)C1CCCN(c2ncccn2)C1 (stereo not drawn)	-1.6%	-3.4	8.4%	2.5%	-3.3	3.7%
COc1ccc(C2CC2/C(C)=N/OC(=O)c2cccs2)cc1 (stereo not drawn)	-32.7%	16.8	·	-226.7%	14.4	?
Nc1n[nH]c(S(=O)(=O)CCCc2ccccc2)n1	5.5%	-9.7	31.2%	9.4%	-2.7	33.9%
O=C(Nc1ccc(Cl)c(S(=O)(=O)N2CCCCC2)c1)c1cnccn1	-10.5%	·	?	·	·	?
O=C(CSC1=NCCS1)NC1CCCC1	-1.0%	-2.3	24.6%	-2.4%	-0.7	13.9%
O=C(NNC(=O)c1ccccc1F)C1=NN(c2ccccc2)C(=O)CC1	5.7%	-8.0	?	-18.9%	-2.2	?
COc1ccc(NC(=O)Nc2ccccc2C(N)=O)cc1	-1.5%	72.1	5.2%	-6.1%	26.2*	13.0%
CCCCCn1c(CN2CCN(Cc3ccccc3)CC2)nc2c1c(=O)n(C)c(=O)n2C	10.3%	-7.2	8.28µM*	-5.9%	-3.0	?
O=C(NNC(=O)c1ccccc1Cl)c1ccccc1Cl	1.5%	17.4	51.4%	2.5%	18.3*	23.3%
CCOC(=O)C1CCN(C(=O)Nc2ccc3nc(-c4ccco4)c(-c4ccco4)nc3c2)CC1	2.0%	38.8	10.4µM*	21.1%	-1.6	?
COc1ccc(NC(=O)c2cc3ccccc3oc2=O)c(OC)c1	2.0%	133.1*	?	-4.5%	50.7*	?
Cn1nnnc1SCC(=O)N1N=C(c2ccc(Cl)cc2)CC1c1ccco1 (stereo not drawn)	0.3%	·	·	·	·	·
COCCCn1nnnc1SCC(=O)Nc1ccc2c(c1)OCCO2	0.4%	16.4	32.7%	2.9%	9.1	13.1µM*
Cc1ccc(C)c(OCCC(=O)Nc2ccc(S(=O)(=O)N3CCCC3)cc2)c1	6.7%	·	?	·	·	9.28µM*
Cc1ccc(-c2nc(N)s[n+]2-c2ccccc2)cc1	8.0%	91.0*	53.0%	23.6%	80.9*	-21.4%
COc1ccc(C(=O)O/N=C(\C)c2nccs2)cc1	-1.7%	30.1	28.7%	-51.5%	26.4*	-68.4%
O=C1NC(=O)N(Cc2ccccc2)C(=O)/C1=C\N1CCCc2ccccc21	?	65.2	18.6%	?	27.9*	70.2%
SMILES	SARS PLpro yeast	Shiga inhibitor	Pf growth 48h	NS1 function inh	CHX counter	Pf growth 96h
CCCc1ccc(OCc2ccccc2)c2c(=O)cc(C(=O)OCC)oc12	0.9%	2.9	-2.4%	5.3%	-2.6	33.6%
CNC(=O)c1csc(-c2ccc(C)cc2)n1	-10.3%	45.2*	77.1%	-9.2%	23.8*	94.0%
C[C@]12c3[nH]c4cc(-c5ccco5)ccc4c3CCN1C(=O)[C@@H](CC(=O)NCCCn1ccnc1)C[C@@H]2C(=O)N1CCCCC1	-10.5%	·	·	·	·	·
O=C1NC(Cc2c[nH]c3ccccc23)C(=O)N1Cc1ccccc1 (stereo not drawn)	-0.2%	-6.0	9.7%	12.0%	-1.4	23.4%
O=[N+]([O-])c1nn(-c2ccc3c(c2)OCCO3)n(O)c1=NC1CCCCC1	3.0%	100.8	·	-51.7%	28.5*	?
Cn1c2ccccc2c2cc(/C=C(\NC(=O)c3ccccc3)C(=O)O)ccc21	1.3%	-3.7	9.2%	0.9%	0.9	38.1%
C=CCOc1cccc(CNc2cccc(C(=O)O)c2)c1	4.5%	103.7*	92.0%	-3.4%	29.4*	51.3%
O=C(Nc1ccc2c(c1)ncn2-c1ccccc1)c1ccco1	-12.1%	44.8*	-15.8%	-57.1%	38.2*	3.4%
COc1cc2c(c(OC)c1OC)-c1ccc(NC(=O)c3ccccc3)c(=O)cc1[C@@H](NC(C)=O)CC2	-3.7%	-17.1	9.28µM*	4.9%	1.1	?
O=C1C(=O)c2ccccc2C(O)=C1CCCCl	-4.2%	33.5	0.828µM*	-46.6%	6.6	1.85µM*
O=C(C1=C[C@@H](c2csc3ccccc23)C[C@@H](OCc2ccc(CO)cc2)O1)N1CCN(Cc2ccc3c(c2)OCO3)CC1	0.7%	1.7	?	11.9%	-1.7	5.22µM*
CCOc1ccc(CN(C)CC(=O)Nc2ccc(N3CCOCC3)cc2)cc1OC	10.5%	-5.5	-9.5%	-0.7%	3.9	8.9%
Cn1c(SCC(=O)Nc2nc3c(s2)CCCC3)nnc1-c1ccccc1	0.1%	8.8	-21.5%	-1.9%	-0.8	0.0%
CCC(C)(C)C(=O)Nc1ncc(S(=O)(=O)c2ccc([N+](=O)[O-])cc2)s1	-3.6%	9.2	8.28µM*	7.3%	1.9	2.94µM*
O=C(Nc1ccc(N2CCN(C(=O)c3cccs3)CC2)cc1)c1cccnc1	1.6%	-4.4	?	-1.9%	-4.2	2.94µM*
Cc1onc(-c2c(F)cccc2Cl)c1C(=O)N=C(N)N1CC(C)OC(C)C1 (stereo not drawn)	0.9%	15.6	?	2.6%	0.4	10.4µM*
OC(COC(c1ccc(Cl)cc1)c1ccc(Cl)cc1)CN1CCCC1 (stereo not drawn)	·	-13.9	?	7.0%	-1.1	4.65µM*
CCOC(=O)N1CCN(C(=O)CSc2nnc(COc3ccccc3)o2)CC1	11.6%	12.7	-18.3%	11.0%	-4.4	12.7%
C=CCOC(=O)C1=C[C@@H](c2csc3ccccc23)C[C@@H](OCc2ccc(CO)cc2)O1	-2.7%	-1.3	?	2.9%	7.4	13.1µM*
CCN(CC)CCNC(=O)c1cn(CC)c2cc(N3CCN(C(=O)c4ccco4)CC3)c(F)cc2c1=O	0.2%	8.4	-18.1%	-4.9%	1.3	-23.8%
COc1cc2[nH]c(=O)n(CCCCCC(=O)N3CC=C(c4ccccc4)CC3)c(=O)c2cc1OC	7.3%	-5.1	·	4.9%	10.1	-14.7%
COc1ccc(Nc2nc(-c3cccs3)nc3ccccc23)cc1	-52.1%	12.4	-14.1%	12.2%	7.4	0.0%
CCOc1ccc(C(=O)Nc2cc(S(=O)(=O)Nc3ccccc3Cl)ccc2N2CCOCC2)cc1	-10.2%	4.9	?	?	9.8	2.62µM*
CCSc1nc2ccccc2n1CC(=O)O	0.3%	-10.9	-4.2%	8.2%	-1.3	?
Cc1ccc(C)c(S(=O)(=O)N2CCN(CC(=O)NC(=O)NCc3ccco3)CC2)c1	2.4%	-5.8	0.0%	-0.9%	-2.9	-20.2%
CCOc1ccc(C(=O)c2nc3c(n2O)CCCCC3)cc1	-4.9%	20.9	9.2%	-7.0%	13.9	48.6%

Bioassay records from PubChem.
